Results as given in PubChem BioAssay (NCATS).
Inconclusive results are not listed. Entries that show only a call come without a potency. Values without a mark were called inactive. The source made the active and inactive calls. Calls follow the shape of the dose curve; as a rule, active = well fitted cell-killing curve with a large enough effect; inconclusive = small, poorly fitted or top-dose-only effect, or effect the other way; inactive = no such curve, though single readings can be large or run the other way.

Legend:
[1] = Viability qHTS for spleen associated tyrosine kinase inhibitor (SYKi) naive MV4-11 cells (AID 1963823); also: nearly all actives have a fitted effect of over 40% in size
In short: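 Compounds were dispensed acoustically onto plates, MV4-11 cells (SYKi-naive) added at 500 per well, and plates incubated 72 hr at 37 C. CellTiter-Glo was added and luminescence measured after 10 min.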

[2] = Viability qHTS for spleen associated tyrosine kinase inhibitor (SYKi) drug resistant MV4-11 cells (AID 1963824); also: nearly all actives have a fitted effect of over 35% in size
In short: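 CellTiter-Glo luminescence, read 10 min after reagent addition, reports viability after a 72 hr compound exposure. Cells are an MV4-11 line made resistant to SYK inhibition, seeded at 500 per well onto compound-containing plates.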
Potency is read from the fitted curve at half-maximal effect.

| SMILES | Potency [1] | Potency [2] | viability (% of control) [1] | viability, % of control [2] |
| --- | --- | --- | --- | --- |
| Cc1c(Cl)cccc1S(=O)(=O)Nc1nc(NCCc2ccccc2)nc2c1CN(Cc1ccccc1)CC2 | 16.4 µM (active) | 13 µM (active) |  |  |
| CC1CCC2C(C)(C)C(O)CCC2(C)C12Cc1c(O)cc3c(c1O2)CN(C(CCCN=C(N)N)C(=O)O)C3=O (configuration not stated) | 3.17 µM (active) | 5.63 µM (active) |  |  |
| O=C(NC(NC(=S)Nc1ccc(F)c([N+](=O)[O-])c1)C(Cl)(Cl)Cl)C(c1ccccc1)c1ccccc1 (configuration not stated) | 3.26 µM (active) | 3.26 µM (active) |  |  |
| CCNC(=O)[C@@H]1CCCN1C(=O)[C@H](CCCN=C(N)N)NC(=O)[C@H](CC(C)C)NC(=O)[C@@H](C)NC(=O)[C@H](Cc1ccc(O)cc1)NC(=O)[C@H](CO)NC(=O)[C@H](Cc1c[nH]c2ccccc12)NC(=O)[C@H](Cc1cnc[nH]1)NC(=O)[C@@H]1CCC(=O)N1 | inactive | inactive |  |  |
| CC(=O)O[C@@H]1[C@@H](O)[C@H](O[C@H]2CC[C@]34C[C@]35CC[C@]3(C)[C@@H]([C@@]6(C)CC[C@@H](C(C)(C)O)O6)[C@@H](O)C[C@@]3(C)[C@@H]5C[C@H](O[C@@H]3O[C@H](CO)[C@@H](O)[C@H](O)[C@H]3O)[C@H]4C2(C)C)OC[C@H]1O | inactive | inactive |  |  |
| CC1(CO)CC[C@]2(C(=O)O[C@@H]3O[C@H](CO)[C@@H](O)[C@H](O)[C@H]3O)CC[C@]3(C)C(=CCC4[C@@]5(C)CC[C@H](O[C@@H]6O[C@H](C(=O)O)[C@@H](O)[C@H](O)[C@H]6O)C(C)(C)C5CC[C@]43C)C2C1 (some centres not stated) |  |  | 87.4% [at 9.25 µM] | 104% [at 9.25 µM] |
| C=C(C)C1CCC2(C(=O)OC3OC(COC4OC(CO)C(O)C(O)C4O)C(OC4OC(C)C(O)C(O)C4O)C(O)C3O)CCC3(C(=O)O)C(CCC4C5(C)CCC(=O)C(C)(C)C5CCC43C)C12 (configuration not stated) |  |  | 84.8% [at 9.25 µM] | 91.7% [at 9.25 µM] |
| O=C(O)CC(CCc1ccccc1)OC1OC(CO)C(O)C(O)C1O (configuration not stated) | inactive | inactive |  |  |
| CNc1nc(-c2ccc3c(N)n[nH]c3c2)cc(N2C[C@@H](C(=O)NC3CCCCC3)CC[C@H]2C)n1 | 5.25 µM (active) | 5.9 µM (active) |  |  |
| O=C(O)CCc1cc2ccoc2cc1O[C@@H]1O[C@H](CO[C@@H]2OC[C@](O)(CO)[C@H]2O)[C@@H](O)[C@H](O)[C@H]1O | inactive | inactive |  |  |
| COc1cc(/C=C/C(=O)O[C@H]2[C@H](OC(=O)/C=C/c3cc(OC)c(O)c(OC)c3)O[C@H](CO[C@@H]3O[C@H](CO)[C@@H](O)[C@H](O)[C@H]3O)[C@@H](O)[C@@H]2O)ccc1O | inactive | inactive |  |  |
| COc1cc(C(CO)C(OC2OC(CO)C(O)C(O)C2O)c2ccc(O)c(OC)c2)ccc1O (configuration not stated) | inactive | inactive |  |  |
| COc1c2ccoc2cc2oc(CO[C@@H]3O[C@H](CO)[C@@H](O)[C@H](O)[C@H]3O)cc(=O)c12 | inactive | inactive |  |  |
| COc1cc2c(Nc3cc(F)c(Cl)c(Cl)c3)ncnc2cc1OCC1CCCN(C)CCC1 | 1.16 µM (active) | 2.59 µM (active) |  |  |
| C=C1[C@@H]2CC[C@@]3(C)[C@H](c4ccoc4)OC(=O)C[C@]13O[C@H]1CC(=O)C(C)(C)[C@H](CC(=O)OC)[C@]12C | inactive | inactive |  |  |
| C[C@@H]1[C@H](O)[C@@H]2OC(=O)C3=C2[C@H](CCC3)[C@@]12C[C@@H](c1ccoc1)OC2=O | inactive | inactive |  |  |
| CC(C)(O)/C=C/C(=O)[C@](C)(O)[C@H]1[C@H](O)C[C@@]2(C)[C@@H]3CC=C4[C@@H](C=C(O[C@@H]5O[C@H](CO)[C@@H](O)[C@H](O)[C@H]5O)C(=O)C4(C)C)[C@]3(C)C(=O)C[C@]12C | inactive | inactive |  |  |
| Nc1ncnc2c1ncn2[C@H]1CCCO1 | inactive | inactive |  |  |
| C/C=C(/C)C(=O)OC1CC(C)(C)CC2C3=CCC4C5(C)CCC(OC6OC(C)C(OC7OC(C(=O)O)C(O)C(OC8OC(CO)C(O)C(O)C8OC8OC(CO)C(O)C(O)C8O)C7O)C(O)C6O)C(C)(C)C5CCC4(C)C3(C)C(OC(=O)/C=C/C=C/C=C/CCC)C(OC(C)=O)C12CO (configuration not stated) |  |  | 68.8% [at 9.25 µM] | 73.3% [at 9.25 µM] |
| O=C(CCCCc1ccc2ccccc2c1)C(F)(F)F | inactive | inactive |  |  |
| CNc1ccc([N+](=O)[O-])c(Nc2ccc3[nH]ncc3c2)n1 | 2.59 µM (active) | 5.8 µM (active) |  |  |
